# EP2 mod – EP2 receptor modulators, cAMP readout, primary screen, cell-based, HTRF cAMP, PGE2 stimulation; Prostaglandin E2 receptor EP2 subtype (Homo sapiens), P43116; EP2-expressing cells, cAMP HTRF FRET, PGE2 co-stimulation; induction, % at 25 µM; 260,000 tested, 0.83% active; AID 940, 2007;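 active = compounds whose cAMP rise, as percent of the full-agonist control response, exceeds 60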;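 note: rat C6 glioma line stably carrying human EP2 under a CMV promoter; the protocol text gives 20 µM as final concentration; 100% = response of wells given 1 µM PGE2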
# Target sequence (P43116 whole entry, looked up): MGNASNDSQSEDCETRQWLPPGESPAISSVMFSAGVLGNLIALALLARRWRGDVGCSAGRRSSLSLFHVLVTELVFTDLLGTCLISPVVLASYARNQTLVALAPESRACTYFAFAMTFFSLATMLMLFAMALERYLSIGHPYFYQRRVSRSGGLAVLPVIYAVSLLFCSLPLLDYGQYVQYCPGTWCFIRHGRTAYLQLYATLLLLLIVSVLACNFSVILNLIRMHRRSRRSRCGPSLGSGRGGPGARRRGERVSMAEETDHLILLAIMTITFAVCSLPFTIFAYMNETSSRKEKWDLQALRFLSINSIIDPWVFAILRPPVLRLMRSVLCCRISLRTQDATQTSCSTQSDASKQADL
# RAM inhibit – inhibitors of the yeast RAM network, primary screen, dse1pr::URA3 reporter, 5-FOA selection; S. cerevisiae dse1pr::URA3 reporter, 5-FOA growth OD615, 2 d; analog-sensitive cbk1-as2 kinase mutant strain; inhibition, % at 50 µM; 190,000 tested, 1.8% active;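 active = inhibition above a set limit, 3 SD over mean compound inhibition, cut at about 8.4% in these data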;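 note: 0% = DMSO-only wells with no growth and 100% = 10 µM 1-NA-PP1 full growth; inhibition rescues growth on 5-FOA so higher OD means more RAM inhibition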
# SKN-1 inh – suppressors of acrylamide-induced Pgst-4::GFP reporter in worms, primary screen, SKN-1 inhibitor project, whole organism, uHTS, GFP/RFP fluorescence ratio, strain VP596; inhibition, % at 21.8 µM; 360,000 tested, 0.49% active; C. elegans VP596 Pgst-4::GFP/RFP ratio, 24 h; AID 624304, 2012;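 active = interference check ratio from 0.5 to 1.5 plus GFP to RFP signal ratio inhibition reaching or exceeding a fixed threshold, cut at about 30% in these data, passing the limit was not always enough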
# PG9 Ab binder – binders of HIV-1 gp120 antibody PG9, primary screen, biochemical, TR-FRET | HIV-1 gp120 / PG9 antibody interaction | TR-FRET gp120-PG9 antibody binding | inhibition, % at 6.7 µM | 360,000 tested, 0.43% active; in the data active = inhibition above about 8.5%
# Rev-erbA mod – modulators of Rev-erb alpha DNA binding, primary screen, biochemical, FITC-DNA, fluorescence polarization, uHTS. Nuclear receptor subfamily 1 group D member 1 (Homo sapiens), P20393. Rev-erbα–FITC-DNA binding, 90 min. activity, % at 10 µM. 370,000 tested, 0.79% active. AID 1259318, 2017;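 active = activity above about 14%, limit read from the data; passing the limit was not always enough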;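 note: 0% = DMSO wells with 35 nM protein and 100% = DMSO wells with 750 nM protein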
# PGE2 EP2 inh – human EP2 receptor antagonists, primary screen, TR-FRET cAMP, C6 glioma cells | 260,000 tested, 0.52% active | Prostaglandin E2 receptor EP2 subtype (Homo sapiens), P43116 | inhibition, % at 25 µM | AID 1422, 2008 | C6 glioma cells expressing human EP2; cells stimulated with saturating PGE2;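 active = percent inhibition above 40 after rounding to a whole number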;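 note: rat C6 glioma host cells with rolipram phosphodiesterase inhibitor present; the protocol text gives 20 µM as final concentration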
# Rev-erbA confirm – modulators of Rev-erb alpha DNA binding, confirmation, biochemical, FITC-DNA, fluorescence polarization, single point | shares compounds with Rev-erbA mod | 90 min | activation, % at 25 µM | 3,000 tested, 61% active | AID 1259319, 2017;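 active = activation at or above a set limit, or at least 3 SD above the negative control mean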;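 note: 0% = 35 nM protein with DMSO and 100% = 750 nM protein high control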
# RORg DNA counter – modulation of RORgamma DNA binding, dose response, counter-screen for Rev-erb alpha modulator project, biochemical, fluorescence polarization, FITC-DNA. shares compounds with Rev-erbA mod. purified RORgamma protein-FITC-DNA binding. IC50, µM. 910 tested, 8% active;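 active = Compounds whose fitted half-maximal concentration for disrupting protein-DNA binding is below 10 micromolar; the record names Rev-erb in its text, so the target is in doubt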
# The depositor's hits bear a star; · = no result shown. In the library only some 2.9% were active in any assay of this set; here they are far more common.
SMILES,EP2 mod,RAM inhibit,SKN-1 inh,PG9 Ab binder,Rev-erbA mod,PGE2 EP2 inh,Rev-erbA confirm,others
CC1(C)Cc2c(sc3nc(-c4cc5ccccc5o4)n(N)c(=O)c23)CO1,-18.3,3.9,-0.3,0.3,47.8*,10.2,25.6*,
CCOC(=O)N1CCN(S(=O)(=O)c2ccc(C(=O)Nc3nc4ccccc4s3)cc2)CC1,-15.4,3.7,11.1,6.6,33.8*,·,21.1*,
COc1cc(CC(=O)OCC(=O)Nc2ccc(Cl)c(S(=O)(=O)N(C)C)c2)cc(OC)c1OC,-1.9,·,-0.2,2.6,2.5,10.4,·,
COc1ccc2nc(C)cc(SCC(=O)Nc3c(C)cc(C)cc3C)c2c1,-1.4,0.1,1.5,-1.0,412.4*,7.2,19.1*,
COc1ccc(C(=O)Nc2ccccc2-c2nnn(CC(N)=O)n2)cc1,·,·,3.8,-1.1,95.7*,·,80.7*,RORg DNA counter=>40
Cc1nn(-c2ccc(Cl)cc2)c2sc(C(=O)c3c(N)n(C)c(=O)n(C)c3=O)cc12,5.6,2.6,3.7,1.0,30.8*,0.6,38.1*,RORg DNA counter=>40
COc1cc2c(-c3ccc(O)cc3)nc3c(c(C)nn3-c3ccccc3)c2cc1OC,31.7,4.9,-1.8,0.1,13.0,4.3,·,
COc1ccc(CCN(Cc2cccs2)S(=O)(=O)c2ccc(-n3cnnn3)cc2)cc1OC,-32.7,3.9,9.5,-0.1,2.0,·,·,
COc1ccc(OC)c(NC(=O)C2CCN(c3cc(-c4ccccc4)nc4ncnn34)CC2)c1,-33.6,6.5,2.8,-1.8,34.7*,8.7,16.8,
COc1cccc(-c2nc(-c3ccc(NC(=O)c4cccnc4)cc3)no2)c1,-6.1,3.7,2.8,-2.1,-4.0,16.1,·,
Cc1cc(/C=C(\C#N)c2nc3ccccc3[nH]2)c(C)n1C,-31.1,1.6,21.8,-5.4,9.0,9.5,·,
O=C1OC2(CCCCC2)OC(=O)C1=Cc1ccc(Cl)cc1,-19.9,·,·,·,·,33.8,·,
CC(=O)N1CCCc2cc(S(=O)(=O)N3CCCC(C(=O)N4CCN(c5cc(C)ccc5C)CC4)C3)ccc21 (stereo not drawn),·,·,7.9,-0.7,17.3*,·,17.9*,
Cc1cccc2cc(CN(Cc3cccs3)C(=S)Nc3ccc(F)cc3)c(=O)[nH]c12,-7.0,·,·,·,·,6.7,·,
O=C(c1c(F)cccc1F)N1CCC2(CC1)Nc1ccccc1-n1cccc12,-88.6,·,·,·,·,·,·,
COC(=O)c1coc(-c2ccc(C)cc2)c1C(=O)OC,16.9,1.2,-1.9,-0.8,-3.5,10.7,·,
CCOC(=O)c1ccccc1NC(=O)c1n[nH]c(=O)c2ccccc12,27.6,1.0,5.1,0.2,52.9*,12.1,25.4*,
Cc1ccc(C)c(-n2c(CNC(=O)c3ccco3)nnc2SCC(=O)Nc2nnc(C)s2)c1,8.9,1.6,8.2,0.0,3.2,11.3,·,
CCOC(=O)c1c(-c2ccccc2)csc1NC(=O)c1cc(S(=O)(=O)N2CCOCC2)ccc1C,0.4,8.4,10.1,-0.5,33.6*,12.9,49.4*,RORg DNA counter=>40
O=c1c2ccccc2[nH]c(=S)n1Cc1ccccc1,·,·,3.7,0.1,18.9*,·,5.7,
N#Cc1c(-c2ccccc2)oc(=O)c2ccccc12,·,·,-4.8,-0.1,20.2*,·,-2.1,
CCn1c(SCC(=O)O)nnc1-c1cccc(C)c1,-8.4,·,·,·,·,9.7,·,
CCc1nc2ccccc2c(C(=O)Nc2ccccc2)c1C,-38.8,·,·,·,·,9.9,·,
CCS(=O)(=O)C1=NN2C(=N)/C(=C\c3ccc(OC(=O)c4ccco4)c(OC)c3)C(=O)N=C2S1,·,·,4.0,-0.7,7.0,·,·,
N#C/C(=C\c1ccc(N2CCOCC2)o1)C(=O)Nc1ccc(O)cc1,-30.8,2.6,8.5,-25.9,43.7*,5.9,27.2*,
SMILES,EP2 mod,RAM inhibit,SKN-1 inh,PG9 Ab binder,Rev-erbA mod,PGE2 EP2 inh,Rev-erbA confirm,others
COc1cc(-c2cc(-c3ccc(F)cc3)[nH]c(=O)c2C#N)cc(OC)c1OC,28.3,·,·,·,·,22.2,·,
N#CCNC(=O)c1nn2c(C(F)(F)F)cc(-c3ccccc3)nc2c1Br,·,·,20.7,-0.7,56.7*,·,31.2*,RORg DNA counter=>40
Cn1c(SCC(=O)NC2CCCCC2)nnc1-c1cc2cc(Cl)ccc2o1,7.5,0.6,16.9,-1.2,100.5*,7.8,26.6*,
CCc1sc2nc(SCC(=O)Nc3cc(C)on3)n(-c3cccc(OC)c3)c(=O)c2c1C,19.9,5.8,-11.0,7.8,34.0*,20.5,22.3*,
COc1ccc(NC(=O)NNC(=O)COc2ccc3cc(Br)ccc3c2)cc1,·,·,-0.7,1.2,15.7*,·,7.7,
CCOc1ccccc1-n1c(SCC(=O)Nc2ccccc2Cl)nnc1-c1ccncc1,-15.4,·,·,·,·,7.5,·,
CN1[C@@H](C(=O)N2CCCCCC2)C[C@@H](c2ccc(F)cc2)NS1(=O)=O,-31.1,·,·,·,·,·,·,
O=C(Nc1cc(Cl)cc(Cl)c1)Nc1cnccn1,·,·,19.2,-3.0,12.4*,·,2.1,
CCCC(c1nnnn1C1CCCC1)N(Cc1ccco1)Cc1cc2cccc(C)c2[nH]c1=O (stereo not drawn),58.4,·,·,·,·,9.1,·,
COc1cc(CNc2n[nH]c3nc(C)cc(C(F)(F)F)c23)cc(OC)c1OC,-82.2,·,·,·,·,6.5,·,
O=C(CSc1nc(O)c(-c2ccccc2)c(=O)[nH]1)N1CCCCCC1,-7.5,·,·,·,·,4.5,·,
Cc1ccc(C)c(C(=O)COC(=O)c2cc([N+](=O)[O-])ccc2N2CCOCC2)c1,·,·,18.6,-0.8,12.7,·,·,
COc1ccccc1NS(=O)(=O)c1cccc(C(=O)OCC(=O)Nc2cc(C)on2)c1,-14.3,3.4,8.7,-1.0,3.4,1.0,·,
Cc1nn(C(C)CC(=O)NCc2nc(-c3ccccc3)no2)c(C)c1C (stereo not drawn),-55.2,·,·,·,·,3.6,·,
CCOc1ccc(/C(O)=C2/C(=O)C(=O)N(CCN(CC)CC)C2c2cccs2)cc1 (stereo not drawn),12.4,·,2.6,0.5,18.9,1.9,·,
COc1cc(C2NC(=O)C(=O)/C2=C(\O)c2ccccc2)ccc1O (stereo not drawn),-1.6,·,·,·,·,9.7,·,
COc1ccc(OC)c(C(=O)COC(=O)c2[nH]c(C)c(C(C)=O)c2C)c1,·,·,-12.4,7.6,15.9*,·,10.1,
Clc1ccc(-c2ccnc(Oc3cc(Cl)ccc3Cl)n2)cc1,59.2,4.7,3.3,0.5,35.3*,14.5,38.6*,RORg DNA counter=>40
O=C(CCCn1c(=S)[nH]c2ccccc2c1=O)N1CCN(c2cccc(Cl)c2)CC1,-33.1,5.2,-3.2,3.0,26.1*,8.2,56.8*,
CC(C)(C)c1ccc(C(=O)NCC(=O)OCC(=O)c2ccc3c(c2)-c2ccccc2C3)cc1,-15.3,0.8,-3.8,-1.6,25.9*,4.9,8.1,
O=C(c1ccccc1)N1N=C(c2ccccc2O)CC1c1ccccc1 (stereo not drawn),·,·,-2.4,3.7,56.7*,·,35.9*,RORg DNA counter=6.88*

# Source: PubChem
